Assay outcomes deposited in PubChem BioAssay by several laboratories.
Only some compounds are listed: those with a hit (about 4.7% of all), similar ones and a draw of the others.
SKKanGAS inh: SKKanGAS growth inhibition; S. pyogenes SKKanGAS, kanamycin growth, BacTiter-Glo, 6 h; inhibition, % at 7.5 µM; actives 1.3% (n = 300,000); AID 1662;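 active means mean replicate score, as percent of positive control median, at least 50; inconclusive means mean below 50 but one replicate at or above 50; inactive means mean and every replicate below 50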;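 further: strain carries kanamycin resistance gene driven by streptokinase promoter and grows in 40 µg/ml kanamycin; loss of luminescence reflects streptokinase promoter inhibition or plain growth inhibition; 0% = median of DMSO wells and 100% = positive control at its reference dose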
Calb FLC: C. albicans growth modulation with fluconazole. C. albicans CaCi-2 (fluconazole-resistant clinical isolate) + fluconazole, Alamar Blue growth, 48 h. growth inhibition, % (test concentration not listed). actives 0.57% (n = 300,000). AID 1979;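 active means growth inhibition above about 58% in most replicates, limit read from the data, passing the limit was not always enough; inconclusive means exactly half the replicates above a set limit; inactive means most replicates below a set limit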;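 further: all wells also contain fluconazole at 8 µg/ml as a sub-toxic cotreatment; 0% = median of DMSO wells and 100% = median of geldanamycin control wells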
TIM10 inh: TIM10 yeast growth inhibition | inhibition, % at 10 µM | actives 1.4% (n = 330,000) | S. cerevisiae TIM10 strain growth, BacTiter-Glo luminescence, 24 h;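 active means inhibition of 40% or more at the single tested concentration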;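 further: wild-type TIM10 isogenic control strain grown at permissive 25 °C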
tim23-1 inh: growth inhibitors of tim23-1 mutant yeast; S. cerevisiae tim23-1 growth, BacTiter-Glo luminescence, 24 h; inhibition, % at 20 µM; actives 1.3% (n = 330,000); AID 463212;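 active means growth inhibition of the mutant yeast at or above 50%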;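 further: temperature-sensitive mutant grown at 25 °C; plate controls were DMSO-treated mutant yeast for no effect and medium wells lacking yeast for full effect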
tim10-1 inh: growth inhibitors of tim10-1 mutant yeast; inhibition, % at 20 µM; actives 2.2% (n = 330,000); S. cerevisiae tim10-1 ts strain growth, BacTiter-Glo, 24 h;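 active means inhibition of at least 40%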;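 further: mutant grown at 25 °C; 0% = DMSO wells with yeast and 100% = wells holding no yeast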
PfHsp90 set2: reduces growth (ATP signal) of yeast expressing P. falciparum Hsp90 | actives 0.32% (n = 310,000) | AID 504621 | S. cerevisiae expressing PfHsp90, BacTiter-Glo ATP, 48 h; yeast lacking PDR1 and PDR3 efflux regulators | inhibition, % at 9.4 µM;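 active means every replicate shows inhibition above about 80%, whatever the replicate mean, limit read from the data; inconclusive means mean inhibition reaches the set limit but some replicate falls short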;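 further: 0% = DMSO neutral controls and 100% = 20 µM radicicol positive controls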
tim10-1 conf: confirmation of tim10-1 mutant yeast growth inhibitors; shares compounds with tim10-1 inh; S. cerevisiae tim10-1 ts strain growth, BacTiter-Glo, 24 h; inhibition, % at 20 µM; actives 56% (n = 7,400);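 active means inhibition of yeast growth at or above a set limit in either of two repeat tests at 20 µM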;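 further: tim10-1 mutant grown at permissive 25 °C to find synthetic lethal compounds; 0% = DMSO yeast wells and 100% = medium wells without yeast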
The depositor's hits bear a star; ? = inconclusive; · = no result given.

SMILES	SKKanGAS inh	Calb FLC	TIM10 inh	tim23-1 inh	tim10-1 inh	PfHsp90 set2	tim10-1 conf
O=C(Nc1nnc(C2=COCCO2)o1)c1ccc(Br)cc1	101*	-5	30	34	42*	-13	39*
CCOc1cc(N2CCOCC2)c(OCC)cc1NC(=O)c1ccccc1C	-16	46	-4	12	9	16	·
CCCCCCCNC1=CC(=O)CC(c2ccco2)C1 (stereo unspecified)	-7	-12	-9	30	50*	-98	14
CCCOc1ccccc1OCC(=O)Nc1cccc(S(=O)(=O)NC2=NCCC2)c1	·	·	1	13	5	5	·
O=C1CSC(=Nc2cccc(Cl)c2Cl)N1	1	36	9	30	37	7	·
Cc1ccc(S(=O)(=O)N2CCOCC2)cc1C(=O)NCCN1C(=O)S/C(=C\c2ccccc2Cl)C1=O	-5	4	25	4	17	14	·
COc1ccccc1NC(=S)N/N=C1\CC(C)(C)Oc2ccc(O)cc21	23	-11	19	6	9	-4	·
CCCCN1C(=O)C2(NNc3ccccc3O2)c2ccccc21 (stereo unspecified)	11	-34	31	33	43*	6	19
Cc1ccc(C(C)C)cc1C(=O)CC1(O)C(=O)N(C)c2ccccc21 (stereo unspecified)	3	0	33	1	42*	-1	32*
Cc1ccccc1CN(CC(=O)Nc1cccc([N+](=O)[O-])c1)S(=O)(=O)c1ccc(Cl)cc1	14	-11	12	33	45*	8	24
O=C(NCC(c1ccco1)N1CCN(c2ccccc2)CC1)OCc1ccccc1 (stereo unspecified)	-5	2	6	30	41*	5	24
CCC(=O)Nc1cccc(C(=O)/C=C/c2ccccc2)c1	-4	6	20	34	42*	4	43*
Cc1ccc(N2C(=O)[C@@H]3C(c4cccnc4)=NO[C@@H]3C2=O)c(C)c1	0	13	0	-3	-4	2	·
O=C1/C(=C/c2cccnc2)SC(=S)N1N1CCOCC1	2	-4	29	47	52*	-14	40*
Cc1cc(O)c2c(c1)CC1C3CCC4CC(=O)CCC4(C)C3CC(=O)C21C (stereo unspecified)	·	·	·	·	·	-29	·
O=C(c1cc2ccccc2[nH]1)N(Cc1cccnc1)CC1CCCN(C2CCCCC2)C1 (stereo unspecified)	-1	-4	0	-7	8	2	·
O=C(Nc1ccccc1C(=O)Nc1ccccc1C(=O)O)c1ccccc1	33	-1	9	31	47*	-6	26
COc1ccc(N2CC(C(=O)N3CCN(S(=O)(=O)c4ccc(F)c(F)c4)CC3)CC2=O)c(OC)c1 (stereo unspecified)	·	·	·	·	·	-52	·
COCCNc1nnc(SCC(=O)NNC(=O)c2ccc([N+](=O)[O-])cc2)s1	-6	·	0	3	11	-1	·
O=C(Nc1cccc(Cl)c1Cl)C1CCCO1 (stereo unspecified)	2	1	-8	13	4	1	·
O=C(NCc1nc2ccccc2[nH]1)c1cc2ccccc2oc1=O	-5	-7	24	6	41*	21	21
COc1cc(C(=O)NC2CCN(Cc3nnnn3Cc3ccc(F)cc3)CC2)cc(OC)c1OC	-3	12	10	3	11	-24	·
O=C(Oc1cncc(Cl)c1)c1ccco1	4	-2	-12	9	22	4	·
Cc1c2c(nc3ccccc13)CCC(C(C)(C)C)C2 (stereo unspecified)	32	8	9	46	42*	3	15
O=C(CCN1Cc2ccccc2C1)c1ccc2c(c1)OCCO2	-3	-7	-4	29	32	-1	·
COc1ccc(/C=C(\C#N)C(=O)NCC2CCCO2)cc1OC (stereo unspecified)	-13	6	23	46	40*	·	11
COc1ccccc1CN(C)C(=O)COC(=O)c1ccc(Cl)nc1	·	·	-22	2	-6	-4	·
Cc1cc(=O)n2nc(N3CCCC(C(=O)NC4CCC(C)CC4)C3)sc2n1 (stereo unspecified)	0	-9	7	-2	7	11	·
CCCN1CCN(C(=O)C2CCN(S(=O)(=O)c3c(C)noc3/C=C/c3ccc(C)cc3)CC2)CC1	28	20	12	30	54*	14	28*
